Data published in PubChem BioAssay AID1159580 (chemical genetic matrix, 2015).
In all, about 5,500 compounds went through this assay and about 2,000 (36%) were called active. Roughly 18% stayed inconclusive and do not appear here. Cut-off read from the data, not from the text of the source: active = normalized growth mostly below about 0.91 (no sharp cut-off); inconclusive = no clear call, values can overlap the other calls; inactive = mostly above about 0.92. This is one part of the list.

Experiment: chemical genetic growth profiling, strain panel (AID 1159580);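 note: tested at 20 µM; growth read once vehicle control cultures reached saturation at 30 °C; 1 = growth at the plate median or of vehicle wells; lower values mean less growth of the strain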
Details: S. cerevisiae deletion strains, growth OD

Measured: normalized growth

CCN(CC)CCOCCOC(=O)C1(c2ccccc2)CCCC1
inactive: locus YAL013W, strain DEP1, active compounds read low 0.986 | locus YAL021C, strain ccr4, active compounds read low 0.986 | locus YAL026C, strain drs2, active compounds read low 0.995 | locus YAL030W, strain snc1, active compounds read low 0.992 | locus YAL040C, strain CLN3, active compounds read low 0.988 | locus YBL061C, strain skt5, active compounds read low 0.996 | locus YBR009C, strain hhf1, active compounds read low 0.997 | locus YBR023C, strain chs3, active compounds read low 0.987 | locus YBR171W, strain sec66, active compounds read low 0.987 | locus YBR231C, strain swc5, active compounds read low 0.982 | locus YBR279W, strain paf1, active compounds read low 0.995 | locus YCL011C, strain gbp2, active compounds read low 0.99 | locus YCL016C, strain dcc1, active compounds read low 0.998 | locus YCL061C, strain MRC1 (second series), active compounds read low 0.994 | locus YCL061C, strain MRC1, active compounds read low 0.989 | locus YCL069W, strain vba3, active compounds read low 0.994 | locus YCR088W, strain abp1, active compounds read low 0.981 | locus YDL005C, strain med2, active compounds read low 0.988 | locus YDL040C, strain nat1, active compounds read low 0.998 | locus YDR001C, strain nth1, active compounds read low 0.999 | locus YDR069C, strain doa4, active compounds read low 0.984 | locus YDR137W, strain rgp1, active compounds read low 0.981 | locus YDR150W, strain NUM1, active compounds read low 0.995 | locus YDR159W, strain sac3, active compounds read low 0.99 | locus YDR195W, strain ref2 0.966 | locus YDR297W, strain sur2, active compounds read low 0.989 | locus YDR334W, strain swr1, active compounds read low 0.995 | locus YDR335W, strain msn5, active compounds read low 0.996 | locus YDR392W, strain spt3, active compounds read low 1.01 | locus YEL003W, strain gim4, active compounds read low 0.999 | locus YEL037C, strain rad23, active compounds read low 0.999 | locus YEL061C, strain CIN8 (second series), active compounds read low 0.999 | locus YER002W, strain NOP16, active compounds read low 1 | locus YER015W, strain faa2, active compounds read low 0.992 | locus YER016W, strain bim1, active compounds read low 0.995 | locus YER111C, strain swi4, active compounds read low 0.985 | locus YER155C, strain BEM2 (second series), active compounds read low 0.992 | locus YFR010W, strain ubp6, active compounds read low 1 | locus YGL167C, strain pmr1, active compounds read low 0.991 | locus YGL173C, strain kem1, active compounds read low 0.999 | locus YGL227W, strain vid30, active compounds read low 0.981 | locus YGL240W, strain doc1, active compounds read low 0.998 | locus YGL253W, strain hxk2, active compounds read low 0.989 | locus YGR078C, strain PAC10, active compounds read low 0.972 | locus YGR229C, strain SMI1, active compounds read low 0.979 | locus YHR013C, strain ard1, active compounds read low 0.969 | locus YHR027C, strain rpn1, active compounds read low 0.996 | locus YHR030C, strain SLT2, active compounds read low 0.967 | locus YHR079C, strain IRE1, active compounds read low 0.975 | locus YHR142W, strain chs7, active compounds read low 0.99 | locus YJL092W, strain hpr5, active compounds read low 0.997 | locus YJL095W, strain BCK1 (second series), active compounds read low 0.992 | locus YJL095W, strain BCK1, active compounds read low 0.966 | locus YJL115W, strain asf1, active compounds read low 0.996 | locus YJL129C, strain trk1, active compounds read low 0.994 | locus YJL154C, strain vps35, active compounds read low 0.998 | locus YJL164C, strain tpk1, active compounds read low 0.977 | locus YJL166W, strain qcr8, active compounds read low 0.997 | locus YJL187C, strain SWE1, active compounds read low 0.996 | locus YJR066W, strain TOR1, active compounds read low 0.917 | locus YJR075W, strain HOC1, active compounds read low 0.99 | locus YKL160W, strain elf1, active compounds read low 1 | locus YKR026C, strain gcn3, active compounds read low 0.98 | locus YKR091W, strain srl3, active compounds read low 0.992 | locus YLL001W, strain dnm1, active compounds read low 0.994 | locus YLL026W, active compounds read low 0.99 | locus YLL041C, strain sdh2, active compounds read low 1 | locus YLR027C, strain aat2, active compounds read low 0.993 | locus YLR113W, strain HOG1, active compounds read low 0.931 | locus YLR221C, strain rsa3, active compounds read low 0.987 | locus YLR258W, strain gsy2, active compounds read low 0.979 | locus YLR262C, strain YPT6 (second series), active compounds read low 0.947 | locus YLR320W, strain mms22, active compounds read low 0.99 | locus YLR342W, strain FKS1, active compounds read low 0.987 | locus YLR357W, strain rsc2, active compounds read low 0.975 | locus YLR370C, strain arc18, active compounds read low 0.998 | locus YLR384C, strain iki3, active compounds read low 0.992 | locus YML120C, strain ndi1, active compounds read low 0.989 | locus YMR058W, strain fet3, active compounds read low 0.999 | locus YMR125W, strain sto1, active compounds read low 0.987 | locus YMR129W, active compounds read low 0.997 | locus YMR205C, strain PFK2, active compounds read low 0.986 | locus YMR231W, strain pep5, active compounds read low 0.996 | locus YMR307W, strain GAS1, active compounds read low 0.986 | locus YNL071W, strain lat1, active compounds read low 1.02 | locus YNL175C, strain NOP13, active compounds read low 1.02 | locus YNL183C, strain NPR1, active compounds read low 0.915 | locus YNL197C, strain WHI3, active compounds read low 0.994 | locus YNL209W, strain ssb2, active compounds read low 0.998 | locus YNL224C, strain SQS1, active compounds read low 1 | locus YNL248C, strain rpa49, active compounds read low 1.01 | locus YNL322C, strain KRE1 (second series), active compounds read low 0.99 | locus YNL322C, strain KRE1, active compounds read low 1.01 | locus YNR049C, strain mso1, active compounds read low 0.989 | locus YOR001W, strain rrp6, active compounds read low 0.994 | locus YOR070C, strain gyp1, active compounds read low 0.999 | locus YOR080W, strain dia2, active compounds read low 0.989 | locus YOR083W, strain WHI5 (second series), active compounds read low 0.996 | locus YOR083W, strain WHI5, active compounds read low 1 | locus YOR106W, strain vam3, active compounds read low 1.02 | locus YOR231W, strain MKK1, active compounds read low 0.983 | locus YOR265W, strain rbl2, active compounds read low 0.988 | locus YOR270C, strain vph1, active compounds read low 0.999 | locus YOR290C, strain snf2, active compounds read low 0.992 | locus YPL051W, strain arl3, active compounds read low 0.989 | locus YPL055C, strain LGE1, active compounds read low 0.996 | locus YPL078C, strain atp4, active compounds read low 0.994 | locus YPL106C, strain sse1, active compounds read low 0.995 | locus YPL240C, strain hsp82, active compounds read low 0.995 | locus YPL241C, strain CIN2, active compounds read low 0.995 | locus YPL256C, strain CLN2, active compounds read low 0.959
